These results are taken from the supplement of paper PMC12067926.

A number with no mark means an inactive call.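 The calls were made as follows: active = growth AUC significantly below the DMSO wells by Dunnett test; inactive = the rest.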

For the experiment, the system named is Community 10. Kind of experiment: relative growth (AUC of 72 h growth curve relative to DMSO control, dAUC) (ratio); higher = more growth (less inhibition), active = hit call of the paper. The note with it: 20 µM. On the procedure:
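Environmental bacterial isolates (Iceland stream sediment and Silwood Park soil) and whole stream-sediment communities were grown in LB from a 1:100 dilution with each pesticide at 20 µM (1% DMSO). A600 was read hourly for 72 h and the area under a spline-fitted growth curve (AUC) was computed. dAUC is the mean AUC of 3 biological replicates divided by the mean AUC of the DMSO controls. Significance was tested by Dunnett's test against the DMSO control.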
Regarding `O=C1C2CC=CCC2C(=O)N1SC(Cl)(Cl)Cl` (stereo not given), the relative growth was 0.58.
With `CCOCN(C(=O)CCl)c1c(C)cccc1CC`, the relative growth was 0.858.
`Oc1ccc(Cl)cc1Cc1cc(Cl)ccc1O`: the relative growth is 0.642.
Under `Cc1cc(C2CC2)nc(Nc2ccccc2)n1` stands 0.995.
In the case of `N#CCNC(=O)c1cnccc1C(F)(F)F`, the relative growth was 0.928.
As for `CCCSP(=O)(OCC)Oc1ccc(Br)cc1Cl` (stereo not given), the relative growth was 0.705.
The value for `CCCCOC(=O)[C@H](C)Oc1ccc(Oc2ccc(C#N)cc2F)cc1` was 0.88; that for `CCNc1nc(Cl)nc(NC(C)C)n1` was 1.04; that for `CC(C1CC1)C(O)(Cn1cncn1)c1ccc(Cl)cc1` (stereo not given) was 1.02.
Take `CCC(C)c1ccccc1OC(=O)NC` (stereo not given): the relative growth was 1.08.
The value for `CCCCc1c(C)nc(NCC)nc1OS(=O)(=O)N(C)C` was 0.816; that for `CC(C)(C)[C@@H](O)[C@H](Oc1ccc(Cl)cc1)n1cncn1` was 1.07; that for `CO/C=C(/C(=O)OC)c1ccccc1Oc1cc(Oc2ccccc2C#N)ncn1` was 0.868.
Take `CCOP(=S)(OCC)Oc1cc(C)nc(C(C)C)n1`: the relative growth was 0.743.
The value for `Cc1nnc(-c2ccccc2)c(=O)n1N` was 0.899; that for `N#Cc1nn(-c2c(Cl)cc(C(F)(F)F)cc2Cl)c(N)c1[S+]([O-])C(F)(F)F` (stereo not given) was 1.05.
Take `CNC(=O)ON=C(C)SC`: the relative growth was 1.14.
The value for `CC(COc1ccc(Oc2ccccc2)cc1)Oc1ccccn1` (stereo not given) was 1.01.
In the case of `CC1COC(Cn2cncn2)(c2ccc(Oc3ccc(Cl)cc3)cc2Cl)O1` (stereo not given), the relative growth is 0.896.
Turning to `O=C1C2(Cl)C3(Cl)C4(Cl)C(Cl)(Cl)C5(Cl)C3(Cl)C1(Cl)C5(Cl)C24Cl` (stereo not given), the relative growth was 0.82.
The value for `O=C(O)COc1ccc(Cl)cc1Cl` was 0.98; that for `COC(=O)N(C(=O)N1CO[C@@]2(C(=O)OC)Cc3cc(Cl)ccc3C2=N1)c1ccc(OC(F)(F)F)cc1` was 0.878.
The value for `CN1COCN(Cc2cnc(Cl)s2)/C1=N\[N+](=O)[O-]` was 0.777.
Consider `COc1ccc(C(=CC(=O)N2CCOCC2)c2ccc(Cl)cc2)cc1OC` (mixture of isomers), for which the relative growth is 0.919.
Under `C[N+]1(C)CCCCC1` stands 1.01.
For the compound `CCSC(C)CC1CC(=O)C(/C(CC)=N/OC/C=C/Cl)=C(O)C1` (mixture of isomers), the relative growth was 0.965.
Under `OC(Cc1ccccc1Cl)(Cn1nc[nH]c1=S)C1(Cl)CC1` (stereo not given) stands 0.945; under `CC1(C)C(C(=O)OC(C#N)c2cccc(Oc3ccccc3)c2)C1(C)C` (stereo not given), 0.908; under `CCOP(=S)(OCC)Oc1nc(Cl)c(Cl)cc1Cl`, 0.928.
As for `CCCC(Cn1cncn1)c1ccc(Cl)cc1Cl` (stereo not given), the relative growth is 0.973.
Under `CNC(=O)Oc1cccc(/N=C/N(C)C)c1` stands 0.8.
Under `CC(C)N(C(=O)COc1nnc(C(F)(F)F)s1)c1ccc(F)cc1` stands 0.763.
Under `Fc1ccc(Oc2ccnc3cc(Cl)cc(Cl)c23)cc1` stands 0.887; under `ClC1C(Cl)C(Cl)C(Cl)C(Cl)C1Cl` (stereo not given), 0.844; under `CC1(C)[C@H](/C=C(\Cl)C(F)(F)F)[C@@H]1C(=O)OC(C#N)c1cccc(Oc2ccccc2)c1` (stereo not given in full), 0.816.
As for `CC(C)N(C)S(=O)(=O)NC(=O)c1cc(-n2c(=O)cc(C(F)(F)F)n(C)c2=O)c(F)cc1Cl`, the relative growth was 0.909.
The value for `CO/C=C(/C(=O)OC)c1ccccc1COc1cccc(C(F)(F)F)n1` was 0.887.
Under `Cc1nc(N(C)C)nc(OC(=O)N(C)C)c1C` stands 0.979; under `Cc1cc(C(C#N)c2ccc(Cl)cc2)c(Cl)cc1NC(=O)c1cc(I)cc(I)c1O` (stereo not given), 0.677; under `CCC(=O)Nc1ccc(Cl)c(Cl)c1`, 0.919.
